PubChem BioAssay AID434962 (The Scripps Research Institute Molecular Screening Center, 2010)
Out of some 320,000 compounds screened, about 1,300 (0.41%) were called active.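 How the source made its calls: active means percent inhibition above the average of all tested compounds plus 3 SD, set per screening campaign (cut at about 16% in these data); inactive means the rest.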 Many of the other results were omitted from the sample, so actives are more common in it than they were.

target: Insulin-degrading enzyme (Homo sapiens) (UniProt P14735); assay: cellular IDE Abeta-cleavage inhibition – fluorescence polarization, HEK cells, FAbetaB substrate, primary screen (AID 434962); conditions: at 5.59 µM, active compounds read high;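 further: IDE supplied by intact live HEK cells; FP after avidin binding of uncleaved biotin substrate so inhibition keeps polarization high; 0% = DMSO wells and 100% = 60 µM reference IDE inhibitor Ii1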
Sequence (P14735 whole entry, looked up): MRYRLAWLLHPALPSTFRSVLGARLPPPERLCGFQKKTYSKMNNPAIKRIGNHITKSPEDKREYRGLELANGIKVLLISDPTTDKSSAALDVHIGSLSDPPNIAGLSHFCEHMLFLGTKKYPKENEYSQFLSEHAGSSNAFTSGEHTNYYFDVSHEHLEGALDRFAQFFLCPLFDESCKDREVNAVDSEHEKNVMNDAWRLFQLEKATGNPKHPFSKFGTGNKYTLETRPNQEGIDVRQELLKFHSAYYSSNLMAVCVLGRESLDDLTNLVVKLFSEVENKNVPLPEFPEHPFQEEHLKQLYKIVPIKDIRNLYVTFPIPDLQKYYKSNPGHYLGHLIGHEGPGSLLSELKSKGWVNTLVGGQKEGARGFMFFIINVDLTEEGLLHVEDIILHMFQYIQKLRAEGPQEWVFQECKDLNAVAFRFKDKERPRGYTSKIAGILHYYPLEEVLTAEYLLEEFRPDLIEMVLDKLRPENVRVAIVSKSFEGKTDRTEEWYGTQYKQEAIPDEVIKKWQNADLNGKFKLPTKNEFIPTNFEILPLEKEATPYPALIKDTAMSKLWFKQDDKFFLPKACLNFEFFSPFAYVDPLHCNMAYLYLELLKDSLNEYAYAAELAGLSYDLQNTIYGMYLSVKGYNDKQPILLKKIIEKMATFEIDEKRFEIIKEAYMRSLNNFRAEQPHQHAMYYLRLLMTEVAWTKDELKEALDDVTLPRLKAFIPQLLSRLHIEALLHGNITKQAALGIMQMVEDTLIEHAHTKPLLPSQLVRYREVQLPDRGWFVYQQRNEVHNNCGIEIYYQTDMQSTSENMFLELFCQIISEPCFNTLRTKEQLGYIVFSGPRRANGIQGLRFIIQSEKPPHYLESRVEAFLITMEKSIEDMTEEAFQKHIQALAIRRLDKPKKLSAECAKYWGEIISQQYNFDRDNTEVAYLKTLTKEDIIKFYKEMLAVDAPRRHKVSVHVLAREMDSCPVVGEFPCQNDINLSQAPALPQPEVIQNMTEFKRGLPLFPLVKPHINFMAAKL

Compound | inhibition
Cc1cc2nc3c(=O)n(Cc4ccccc4)c(=O)[nH]c3nc2cc1N | 20.4% (active)
CCOc1ccccc1Nc1ccc2nonc2c1[N+](=O)[O-] | -3.97% (inactive)
CS(=O)(=O)N(Cc1ccc(Cl)cc1)c1ccc(C(=O)NCCSCc2ccco2)cc1 | 2.58% (inactive)
Cc1ccnc(N2CCCC(C(=O)NC3CC3)C2)n1 (stereo not given) | 1.69% (inactive)
O=C(COc1ccc(/C=N/NC(=O)c2ccc(O)cc2)cc1)Nc1ccc([N+](=O)[O-])cc1 | 0.35% (inactive)
COc1ccc(/C=C2\CCCC3C2=NN(C(=O)c2scnc2C)C3c2ccc(OC)cc2)cc1 (stereo not given) | -0.54% (inactive)
Cc1cc(C)c(/C=C2\C(=O)Nc3ccccc32)[nH]1 | 66.2% (active)
C=CCOc1cccc(C2C(C(=O)c3ccc(C)o3)=C(O)C(=O)N2CCCn2ccnc2)c1 (stereo not given) | 1.55% (inactive)
CN1CCNC(=O)C1CC(=O)NCCC1=CCCCC1 (stereo not given) | 1.39% (inactive)
CC(=O)Nc1ccc(/C=C/C(=O)c2ccccc2)cc1 | 1.53% (inactive)
O=C(COC(=O)CCOc1ccccc1)Nc1cc(S(=O)(=O)N2CCCCC2)ccc1Cl | 5.23% (inactive)
Cc1ccc(NC(=S)NC(=O)c2ccc(-c3ccccc3)cc2)cc1 | 0.29% (inactive)
COc1ccc(/C=C(\C#N)c2c[nH]c3ccccc23)cc1 | -0.68% (inactive)
CCOC(=O)c1cc(NC(=O)c2ccc(Cl)cc2)c(=O)oc1-c1ccccc1 | 1.63% (inactive)
Cc1cccc(N2CCN(C(=O)c3cccc(N4C(=O)C5C6C=CC(C6)C5C4=O)c3)CC2)c1C (stereo not given) | 44.4% (active)
COc1cc(/C=C(\C#N)c2nc3ccccc3[nH]2)ccc1O | 121% (active)
COc1ccccc1N(CC(=O)Nc1ccc(C(F)(F)F)cc1)S(C)(=O)=O | -2.79% (inactive)
Cc1ccc2c(c1)c1ncnc(N3CCc4ccccc4C3)c1n2C | 39.7% (active)
CCC(=C/c1sc2ccc3ccccc3c2[n+]1C)/C=C1\Sc2ccc3ccccc3c2N1C | 50.5% (active)
CCOC(=O)C(CC)/C(C)=N\NC(=O)c1cccc(C)c1 (stereo not given) | -1% (inactive)
O=C(NC1CCCC1)C(=O)c1c[nH]c2ccccc12 | 3.35% (inactive)
CC(C)NC(=O)CSc1nnc(COc2ccccc2Cl)o1 | -2.04% (inactive)
CCC(C)N(C(=O)COC(=O)c1nc(Cl)ccc1Cl)C1CCS(=O)(=O)C1 (stereo not given) | 1.33% (inactive)

Compound | inhibition
CCOc1ccc(NC(=O)CN(C)CC(=O)Nc2cccc(Cl)c2C)cc1OCC | 1.24% (inactive)
O=C(O)/C=C/c1ccc(OCCCF)cc1 | -0.17% (inactive)
O=C(Nc1sc2c(c1C(=O)O)CCC2)c1ccccc1F | -2.01% (inactive)
O=C1Nc2ccccc2/C1=C/c1ccnc2ccccc12 | 6.65% (inactive)
CC1CCCCN1S(=O)(=O)CCNC(=O)c1ccccc1 (stereo not given) | 1.88% (inactive)
C=CCSc1nc2c(c(=O)[nH]c(=O)n2C)n1Cc1ccccc1 | -11.6% (inactive)
Cc1ccc(S(=O)(=O)N2CCN(C(=O)COC(=O)CNC(=O)c3ccc(C(C)(C)C)cc3)CC2)c(C)c1 | 1.73% (inactive)
Cc1cc(N2C(=O)C(O)=C(C(=O)c3ccc(C)o3)C2c2ccc(OCc3ccccc3)cc2)no1 (stereo not given) | -9.32% (inactive)
C[n+]1ccc(/C=C/c2c[nH]c3ccccc23)cc1 | 23.9% (active)
N#CC1=C(N)Oc2c(sc3ccccc23)C1c1ccco1 (stereo not given) | 37.7% (active)
COc1cccc(-n2c(Cc3cc(=O)[nH]c(=O)[nH]3)nnc2SCC(=O)Nc2ccccc2)c1 | 2.57% (inactive)
O=C(CN1C(=O)NC2(CCCCC2)C1=O)NCCc1c[nH]c2ccccc12 | 1.64% (inactive)
CNC(=O)c1ccsc1NC(=O)c1ccc(S(=O)(=O)N2CCOCC2)cc1 | 6.05% (inactive)
COCCN(Cc1nc(-c2ccc(C(F)(F)F)cc2)no1)C(C)C | 1.82% (inactive)
COc1c(Br)cc2c(C)c(C(=O)N3CCOCC3)oc2c1Br | 3.66% (inactive)
CN1/C(=c2/s/c(=C3/C(=O)N(c4ccccc4)NC3=Nc3ccccc3)n(C)c2=O)C(C)(C)c2ccccc21 | 27% (active)
COc1cc(/C=C(\C#N)c2nc3c(s2)CC(C)CC3)ccc1O (stereo not given) | 89.3% (active)
O=C(CSc1nnc(CNC(=O)c2ccc(F)cc2)o1)Nc1ccc2c(c1)OCO2 | 1.15% (inactive)
Cc1cccc(C)c1NC(=O)COC(=O)c1ccccc1O | 3.87% (inactive)
CC(=O)Nc1ccc(S(=O)(=O)N2CCN(CCCOc3cc(C)ccc3C)CC2)cc1 | -1.56% (inactive)
COc1ccc2nc3n(c(=O)c2c1)-c1ccc(Cl)cc1C(=O)NC3Cc1ccccc1 (stereo not given) | 4.46% (inactive)
CC(C)OCCCNc1ncnc2c1[nH]c1ccc(F)cc12 | 27.3% (active)
Cc1cc(Cl)ccc1OCCCC(=O)NCc1ccncc1 | 22.1% (active)

Compound | inhibition
CCOc1cc(/C=C2/C(=N)N3OC(C)=CC3=NC2=O)ccc1OC | 0.06% (inactive)
CCN1C(=S)N[C@@H](CCc2ccccc2)[C@H](C(=O)OC)[C@H]1C | 0.06% (inactive)
CN(C)c1ccc(C=C2C(=O)OC3(CCCC3)OC2=O)cc1 | 0.68% (inactive)
Cc1noc(C)c1S(=O)(=O)N(C)Cc1ccccc1 | 1.11% (inactive)
CN(C1CCS(=O)(=O)C1)S(=O)(=O)c1ccc2ccccc2c1 (stereo not given) | 5.04% (inactive)
OC(c1nc2ccc(F)cc2[nH]1)C(O)c1nc2ccc(F)cc2[nH]1 (stereo not given) | 6.32% (inactive)
Cc1cc(=O)oc2c1ccc1ccccc12 | 7.29% (inactive)
CCCCc1cc(=O)oc2c(C)c(OCC(=O)N3CCC(C(N)=O)CC3)ccc12 | 21.3% (active)
O=C(C1=C[C@H](c2coc3ccccc3c2=O)C[C@H](OCc2ccc(CO)cc2)O1)N1CCOCC1 | 4.19% (inactive)
CN(C(=O)c1cccc(NC(=O)Cc2cccc([N+](=O)[O-])c2)c1)C1CCCCC1 | -2.48% (inactive)
CC1C=CCC2C(=O)N(c3cccc(C(=O)N4CCCCCC4)c3)C(=O)C12 (stereo not given) | -1.29% (inactive)
COc1cccc(OC)c1C(=O)Nc1sc2c(c1C(N)=O)CCCC2 | 0.41% (inactive)
CCN(CC)C(=O)C(=O)Nc1cccc(Br)c1 | 1.91% (inactive)
COc1ccc(Br)cc1C(=O)Nc1cccc(C)c1C | 2.56% (inactive)
CC(=O)Oc1cccc(C(=O)Nc2ccccc2NC(=O)c2cccc(OC(C)=O)c2)c1 | -2.81% (inactive)
O=C(COC(=O)CCc1ccc(S(=O)(=O)N2CCOCC2)cc1)Nc1cccc(Cl)c1 | 1.15% (inactive)
CCN1/C(=C/c2ccc3ccc(C)cc3[n+]2CC)Sc2ccccc21 | 31.9% (active)
Cc1csc(=O)n1CCC(=O)OCC(=O)NNC(=O)c1ccc(Br)cc1 | -2.19% (inactive)
CCOc1cc(C(=O)Nc2ncccn2)cc(OCC)c1OCC | -0.15% (inactive)
CC(C)(C)C(=O)Nc1ccc(C(=O)N/N=C/c2ccccc2OC(=O)c2ccc(Cl)cc2Cl)cc1 | -0.07% (inactive)
N#CC1=C(N)Oc2c(ccc3cccnc23)C1c1ccncc1 (stereo not given) | 0.4% (inactive)
Cc1ccccc1NC(=O)C(C)c1ccc(-c2ccccc2)c(F)c1 (stereo not given) | 4.53% (inactive)
CCCc1cc(=O)oc2c(C)c(OCC(=O)N3CCC(C(=O)O)CC3)ccc12 | 0.15% (inactive)

Compound | inhibition
COC(=O)Nc1ccc(S(=O)(=O)Nc2cc(OC)nc(OC)n2)cc1 | 0.87% (inactive)
Cn1cccc1C(=O)NNC(=O)COc1ccc(Br)cc1 | 2.25% (inactive)
CN1C(=O)/C(=C/C=C2\SCCN2C)OC1=S | 25.2% (active)
N#C/C(=C(/O)COc1cccc2ccccc12)c1nc2ccccc2[nH]1 | -1.21% (inactive)
Cc1cc(C(C)(C)C)oc1C(=O)N(CC(=O)NC1CCCC1)Cc1ccc(Cl)cc1 | 6.17% (inactive)
CC[C@H]1OC(=O)[C@H](C)[C@@H](O[C@H]2C[C@@](C)(OC)[C@@H](O)[C@H](C)O2)[C@H](C)[C@@H](O[C@@H]2O[C@H](C)C[C@H](N(C)C)[C@H]2O)[C@](C)(O)C[C@@H](C)[C@@H]2N[C@@H](COCCOC)O[C@H]([C@H]2C)[C@]1(C)O | -4.09% (inactive)
COc1cccc2cc(C(N)=O)/c(=N\NC(=O)c3ccccc3)oc12 | -0.22% (inactive)
Cc1cc2c(=O)n(C)c(SCC(=O)c3cc4ccccc4o3)nc2s1 | 1.59% (inactive)
CCN(CC)C(=O)CSC(Nc1cccc(F)c1)=C(C#N)C#N | 31.4% (active)
N#CCc1ccc(OC(=O)c2cccnc2)cc1 | -4.29% (inactive)
CCOC(=O)/C(C#N)=C/c1ccc(N2CCN(Cc3ccccc3)CC2)cc1 | 3.39% (inactive)
O=C(/C=C/c1ccc(N2CCOCC2)cc1)c1ccccc1 | 20.5% (active)
O=C(c1cccnc1)N(c1cc2sc(=O)oc2c2ccccc12)S(=O)(=O)c1ccccc1 | 20.4% (active)
COc1ccc(N2CCN(C(=O)/C(C#N)=C/c3ccccc3)CC2)cc1 | 17.7% (active)
Cc1cc(Cl)ccc1OCCCC(=O)NCc1ccccn1 | -0.14% (inactive)
O=C(Nc1ccnn1C1CCN(C/C=C/c2ccc(F)cc2)CC1)C1CCCC1 | -2.53% (inactive)
CN1C(C)(C)CC(NC(=O)CCC(=O)NC2CC(C)(C)N(C)C(C)(C)C2)CC1(C)C | 0.6% (inactive)
Cc1cc(OCC(=O)N2CCN(c3ncccn3)CC2)ccc1Cl | -0.8% (inactive)
Cc1ccc(NC2CCCN(C(=O)CCC3(C)CC3)C2)cc1C (stereo not given) | 2.09% (inactive)
Cc1cc2[nH]ncc2cc1NC(=S)NC(=O)c1ccccc1 | -2.99% (inactive)
COc1cccc(CNC(=O)C2CCCN(c3ncnc4c3nc3n4CCCCC3)C2)c1 (stereo not given) | 8.69% (inactive)
